Screens from PubChem BioAssay.
Sampled rows, rich in hits. Any-hit rate of the full collection: about 3.5%.
Autofluor counter: compound fluorescence in toxin protease inhibitor counterscreen | compound autofluorescence counterscreen, microsphere flow cytometry; active compounds read high | fluorescence intensity (no concentration beside the values) | hit rate 3.1% among 360,000 | AID 624483; in the data active means fluorescence intensity above about 16000; inconclusive means no clear call, values can overlap the other calls
BoNT F protease: inhibitors of Botulinum neurotoxin F light chain protease; inhibition, % at 10 µM; hit rate 0.22% among 360,000; Multiplex microsphere protease cleavage assay, flow cytometry; in the data active means inhibition above about 35%, passing the limit was not always enough; inconclusive means no clear call, values can overlap the other calls; further: plate controls were buffer without enzyme for full effect and enzyme alone for no effect
Anthrax LF prot: anthrax lethal factor protease inhibition. inhibition, % at 10 µM. AID 588501. hit rate 0.12% among 360,000. multiplex microsphere protease cleavage assay, LF. P15917; further: plate controls were buffer without enzyme for full effect and enzyme alone for no effect
3CLpro inhibitor: SARS-CoV 3CLpro protease inhibition | P0C6X7 | recombinant SARS-CoV 3CLpro, quenched FRET peptide cleavage | inhibition, % at 6 µM | hit rate 0.14% among 290,000; in the data active means inhibition above about 12%
BoNT A protease: inhibitors of Botulinum neurotoxin A light chain protease. AID 588499. inhibition, % at 10 µM. hit rate 0.17% among 360,000. multiplex microsphere protease substrate cleavage, flow cytometry; further: plate controls were buffer without enzyme for full effect and enzyme alone for no effect
* hit, by the source's call; ? = inconclusive; / = no result shown. Unless noted, no stated cut-off is given here; in the data, active means inhibition above about 30%; inconclusive means no clear call, values can overlap the other calls; inactive means below that.

SMILES | Autofluor counter | BoNT F protease | Anthrax LF prot | 3CLpro inhibitor | BoNT A protease
CCCn1c(O)c(/C=C2\C=NN=C2c2ccccc2)sc1=S | 25085* | -8 | 0 | 7 | -3
Nc1ncc(-c2ccccc2)c(-c2ccc(OCc3ccccc3)cc2O)n1 | 3960 | -5 | -2 | 0 | 0
NCCCn1c(C(=O)c2cc(Cl)c(N)c(Cl)c2)c2ccccc2[n+]1[O-] | 4058 | -11 | 0 | / | 4
Cc1nc2sc3c(c2c(=O)n1N)CCC3 | 4292 | -1 | -1 | 2 | -1
O=C(CSc1ccccn1)N1CCN(c2ccccc2)CC1 | 16913* | -2 | -2 | -5 | -3
c1ccc(CNc2ncnc3c2cnn3-c2ccccc2)cc1 | 16180* | -6 | -2 | -4 | 0
CCSc1nnc(-c2ccccc2N)c(=O)[nH]1 | 23571* | -1 | -4 | -11 | 0
CC(=O)C1CCC2C3CC(C)C4(O)CC(=O)CCC4(C)C3C(O)CC12C (centres undefined) | 2877 | -5 | -5 | / | 0
O=C(c1sc2ccccc2c1Cl)N(Cc1ccccc1Cl)C1CCS(=O)(=O)C1 (centres undefined) | 22430* | 2 | 0 | 8 | 0
O=C(C1CC(c2ccc(F)cc2)=NO1)N1CCCCC1 (centres undefined) | 22237* | 1 | -1 | -6 | 0
Cc1cc(C)cc(NC(=S)/C(=C(\[O-])c2ccc(Cl)s2)[n+]2cccc(C)c2)c1 | 4331 | -7 | -2 | 0 | 3
Cc1ccc(NC(=O)c2ccc(C#CC3(O)CCCCC3)cc2)cc1C | 22190* | 1 | -7 | 4 | 1
Cc1cc(NC(=O)COc2cccc3cccnc23)no1 | / | / | / | -9 | /
CC(=O)Nc1cccc(NC(=O)CCn2cnc3cc(C)c(C)cc32)c1 | 22641* | -2 | -2 | -4 | 0
Cc1ccc(S(=O)(=O)NCCC(=O)NCc2ccccc2)cc1 | 21858* | 4 | -7 | 0 | 4
Cc1cc([N+](=O)[O-])nn1Cc1c(F)c(F)c(F)c(F)c1F | 18842* | 14 | -16 | -1 | 10
O=C(Nc1cccc2c1C(=O)NC2=O)c1ccc(S(=O)(=O)N2CCCC2)cc1 | 3832 | 17 | 1 | 1 | 1
CCc1ccc(OC(=O)c2cccnc2)cc1 | 3031 | -6 | 37* | 2 | -3
Cc1ccccc1CSCCNC(=O)CSCc1ccc([N+](=O)[O-])cc1 | 21363* | 0 | -3 | 0 | ?
O=C(c1ccccc1Cl)N(Cc1ccc(Br)cc1)N1C(=O)CCCC1=O | 5037 | -7 | -2 | 1 | -1
CCN1CCc2nc(NC(=O)c3ccccc3)sc2C1 | 18645* | -2 | 15 | -1 | 10
Cc1ccc(OC(C)C(=O)Nc2ccc(S(=O)(=O)Nc3cc(C)on3)cc2)cc1 (centres undefined) | 21520* | 6 | -19 | 6 | ?
COc1cccc(-n2c(SCC#N)nnc2-c2cnccn2)c1 | 15146 | 4 | -8 | -3 | 3
CN1CCN(C(=O)CSc2ccc(Cl)cc2)CC1 | 4980 | 1 | 2 | 2 | 0
CCn1cc(C(=O)NCCCOC(C)C)c(=O)c2cc(S(=O)(=O)N3CCCC3)ccc21 | 4467 | 8 | 2 | 1 | 1
SMILES | Autofluor counter | BoNT F protease | Anthrax LF prot | 3CLpro inhibitor | BoNT A protease
CCOc1ccc(-c2cc(CCCC(=O)NCCc3ccc(OC)c(OC)c3OC)no2)cc1 | 22608* | -1 | -2 | 3 | 0
COc1ccccc1NC(=O)CSc1nnc(-c2ccco2)n1Cc1ccco1 | 19643* | -1 | 0 | -4 | 0
CCOC(=O)c1ccc(NC(=S)NCCCN2CCN(C3CCCCC3)CC2)cc1 | 5402 | -5 | -3 | 4 | -1
O=C(NCC(=O)N(c1ccccc1)C(C(=O)NC1CCCCC1)c1ccncc1)c1ccco1 (centres undefined) | 4692 | 18 | -1 | 5 | 1
COC(=O)C1=C(C)N(Cc2ccc(OC)c(OC)c2)C(=O)C1 | 2868 | 8 | 1 | 3 | 0
CC(=O)Oc1c(Cl)c(N2CCOCC2)c(OC(C)=O)c2ccccc12 | 17480* | -4 | -3 | 1 | -2
COc1ccc(NC(=O)Nc2ccc3c(c2)CC(=O)N([C@H](C)CO)C[C@H](C)[C@H](CN(C)Cc2ccc(C(=O)O)cc2)O3)cc1 | 3847 | -10 | -6 | / | -1
COc1ccc(N(CC(=O)Nc2ccc(S(=O)(=O)N3CCCCC3)cc2)S(C)(=O)=O)cc1OC | 19464* | 1 | 1 | -1 | ?
CC(=O)SCCC(=O)Nc1ccccc1 | 17839* | 17 | 3 | -4 | ?
CCN(CC)C(=O)COc1ccc2oc(-c3ccco3)cc(=O)c2c1 | 2606 | 0 | -1 | -1 | 0
CSCC[C@H](NC(=O)C1CCCC1)c1nc2ccccc2[nH]1 | 3400 | -2 | -2 | 2 | 0
O=C(COc1cccc(C(F)(F)F)c1)Nc1ccc(S(=O)(=O)N2CCCC2)cc1 | 25851* | -10 | -4 | 6 | -5
O=C(OCCNC(=O)c1ccc2ccccc2n1)c1ccc(F)cc1 | 16884* | -5 | 1 | 7 | ?
COCCNC(=O)c1sc2ncn(CC(=O)Nc3ccc(C)c(Cl)c3)c(=O)c2c1C | 2017 | -6 | 1 | 3 | 0
COc1cc(C#N)c(N=C(SCC#N)N2CCOCC2)cc1OC | 3143 | -8 | -6 | -2 | 0
Clc1ccc(-c2nnc3n2CCCC3)cc1 | 21835* | -1 | 1 | -6 | 0
Cc1cc(N(CN2CCCC2=O)C(=O)c2ccccc2)no1 | 23950* | -5 | 0 | 0 | -2
CCn1c(C)nc2cc(-c3nnc(-c4c(-c5ccccc5)noc4C)o3)ccc21 | 16285* | 0 | 0 | -7 | 0
CN1C(=O)CC(N2CCC(C(N)=O)(N3CCCCC3)CC2)C1=O (centres undefined) | 10991 | -12 | 2 | -1 | -3
O=C(COc1ccc(Br)cc1)Nc1ccccc1N1CCCC1 | 2471 | -3 | 1 | 5 | 0
FC(F)(F)c1cc(C(F)(F)F)n2nc(-c3sccc3-n3cccc3)cc2n1 | 22337* | 2 | -4 | 5 | 0
O=C(CCC(=O)N1CCOCC1)NCCc1ccc(F)cc1 | 3002 | -3 | -10 | / | 0
Cn1c(=O)oc2cc(S(=O)(=O)Nc3cccc(C(=O)O)c3)ccc21 | 19703* | -4 | -5 | 1 | 0
COc1ccc(C(O)c2ncc(-c3ccccc3C)[nH]2)cc1 (centres undefined) | 3577 | -3 | -1 | / | 0
CC(C)c1ccc(NC(=O)C2CC(=O)N(C(C)C)C2)cc1 (centres undefined) | 4324 | ? | 8 | -1 | 0
SMILES | Autofluor counter | BoNT F protease | Anthrax LF prot | 3CLpro inhibitor | BoNT A protease
Cc1cc(C)nc(NS(=O)(=O)c2ccc(N3C(=O)C4CC=C(Cl)CC4C3=O)cc2)n1 (centres undefined) | 18775* | 2 | -3 | 2 | 4
CC(C)N(C)NC(=S)Nc1ccccc1 | 2446 | -8 | -1 | -2 | 0
CCOC(=O)c1ccc(NC(=O)c2nc[nH]c2C(=O)NCCCCCNC(=O)OC(C)(C)C)cc1 | 3703 | -2 | -7 | / | 0
Cc1ccccc1C(=O)N/N=C/c1cccc2ccccc12 | 4124 | -9 | 7 | -5 | -4
Cc1cc2nc(C)c(Cl)c(=O)n2[nH]1 | 3999 | -2 | -11 | 2 | -1
Cc1ccc2c(c1)c(/C=C/c1cc[n+](C)cc1)c(C)n2C | 20045* | -19 | -4 | -26 | -24
Cn1c(=O)c2c(nc(Br)n2CCSc2nnnn2-c2ccccc2)n(C)c1=O | 20475* | -2 | 0 | -2 | -2
C#CC(CC)(CC)NC(=O)c1nn(-c2ccccc2Cl)c(C)cc1=O | 3115 | -20 | 3 | -2 | -3
